Our source for the survival values is PubChem BioAssay AID463173 (ICCB-Longwood Screening Facility, Harvard Medical School, 2010).

Molecules are shown by their SMILES. In all, about 52,000 compounds went through this assay and about 4,300 (8.3%) were called active. The sample holds actives, similar compounds and a random draw of the others, so the mix is not that of the screen. Unmarked numbers belong to inactive results. Cut-off read from the data, not from the text of the source: active = survival mostly below about 52% (no sharp cut-off); inactive = mostly above about 56%.

The test system of the test is DeltatarO mutant. The test is described as follows: growth inhibition of S. aureus wild type versus tarO mutant, primary screen, teichoic acid synthesis inhibitors, RN4220, OD600 (AID 463173). The note with it: OD600, 18 h, stronger effect = lower value, screened at 18.75 µg/mL (by protocol).
Turning to `Cc1cccc(CC(=O)N2CC(=O)Nc3ccc(Br)cc3C2c2ccc(F)cc2)c1` (centres undefined), the survival was 43% (active).
With `O=C(CCn1cnc2ccccc2c1=O)NCc1ccccc1Cl`, the survival is 77%.
Regarding `CC1CCc2c(sc3nnn(Cc4ccccc4Cl)c(=O)c23)C1` (centres undefined), the survival is 13% (active).
Next, `CCCNc1c2c(nc3ccccc13)CC(C)(C)CC2=O`: 66%; `CCOc1ccc(CNCc2c(C(=O)O)c(C)n(Cc3ccc(F)cc3Cl)c2C)cc1`: 118%; `CC(=O)Nc1ccc(NC(=O)c2ccc(COc3ccc(Cl)cc3Cl)o2)cc1`: 46% (active).
As to `Cc1[nH]c2c(C)cccc2c1CCNC(=O)c1cc2ccccc2oc1=O`, the survival is 86%.
As to `O=C(Cn1nc(-c2ccccc2)nc(Cc2ccccc2)c1=O)Nc1ccccc1`, the survival was 90%.
`CCCN1C(=O)C(Cc2nc3ccccc3c(=O)n2-c2cccc(C)c2)c2ccccc21` (centres undefined): the survival was 36% (active).
Next, `COc1ccc(C2C(=O)N(C3CCCCCC3)CC(=O)N2Cc2ccc(C)cc2)cc1` (centres undefined): 60%; `O=C(c1ccc2c(c1)N(Cc1cccc(F)c1)C(=O)c1ccccc1S2)N1CCCC1`: 88%; `O=c1c2cccnc2n(Cc2ccccc2F)c(=O)n1Cc1ccccc1Cl`: 62%.
The figure for `Cc1nn(-c2nc(-c3ccc(F)cc3)cc(C(F)(F)F)n2)c(C)c1Br` is -2% (active).
As for `Cc1nc2sc(C(N)=O)c(N)c2c(-c2ccc(Br)cc2)c1C(=O)Nc1ccc(Cl)cc1`, the survival is 10% (active).
Next, `CCOC(=O)c1ccc(Nc2nc3ccccc3nc2NS(=O)(=O)c2ccc(Cl)cc2)cc1`: 37% (active); `CCN(CCCNC(=O)CN1N=C(c2ccccc2)CCC1=O)c1cccc(C)c1`: 124%; `CCOC(=O)c1ccc(NC(=O)c2sc3ccccc3c2Cl)cc1`: 67%.
Next, `CN(C)C(=O)c1c(N)no[n+]1[O-]`: 56% (active); `Cc1cc(OCCn2cc(C(=O)c3ccco3)c3ccccc32)ccc1Cl`: 53%; `O=C(c1cccc(Cl)c1)N1c2ncnn2C2(CCCCC2)[C@@H]2CCCC[C@@H]21`: 80%.
The figure for `O=C(Nc1ccc(F)c(F)c1)c1nc2ncccn2n1` is 82%; for `N#C/C(=C/c1ccccc1Cl)c1nc(-c2cc3ccccc3oc2=O)cs1` it is 81%.
Take `O=C(N/N=C/c1ccco1)C1CN(S(=O)(=O)c2ccccc2)CCN1S(=O)(=O)c1ccccc1` (centres undefined): the survival is 1% (active).
For the compound `COC(=O)c1c(NC(=O)c2ccc(Cl)c(Cl)c2)sc2c1CCCC2`, the survival is 63%.
Consider `COc1ccc(OC)c(S(=O)(=O)N2CCC(C(=O)NCCC3=CCCCC3)CC2)c1`, for which the survival was 92%.
Next, `COc1cc2nc(NCCc3ccc(Cl)cc3)n3nc(-c4ccccc4)nc3c2cc1OC`: 51%.
The figure for `CC(=O)c1cccc(NC(=O)CCn2nc(C)c(S(=O)(=O)N3CCCCC3)c2C)c1` is 134%.
Next, `Cc1cccc(NC(=O)c2c(NC(=O)c3ccccc3)sc3c2CCC3)c1`: 72%; `Cc1ccc(C)c(NC(=O)CSc2nc3nccnc3c(=O)n2CCc2c[nH]c3ccccc23)c1`: 37% (active).
In the case of `COc1cc(C2c3c(-c4cc(C)ccc4O)n[nH]c3C(=O)N2Cc2cccnc2)cc(OC)c1OC` (centres undefined), the survival is 83%.
On to `COc1ccc(OC)c(NC(=O)C2=C(C)C(=O)OC23CCN(C(C)C)CC3)c1`, for which the survival is 32% (active).
The figure for `CCN1CCN(c2cc(C)c3cc(NC(=O)c4ccc(OC)c(OC)c4)ccc3n2)CC1` is 44% (active); for `COc1ccc2c(c1)c1c(c(=O)n(Cc3ccccc3)c(=O)n1Cc1ccc(C)cc1)n2C` it is 80%; for `CCOC(=O)c1ccc(Nc2nc(C)cc(C)n2)cc1` it is 85%.
For the compound `O=C(Cn1c(C(=O)N2CCOCC2)cc2sccc21)c1ccccc1`, the survival was 99%.
The figure for `CCOC(=O)c1cccc(NS(=O)(=O)c2cc(-c3cnc(C4CC4)o3)ccc2C)c1` is 90%.
Regarding `Cc1ccc(CSCCC(=O)NCc2ccc(F)cc2Cl)cc1`, the survival was 118%.
Turning to `COc1ccccc1NC(=O)C1=C(C)Nc2nc(SCc3cc(C)ccc3C)nn2C1c1ccccc1` (centres undefined), the survival was 116%.
Next, `COC(=O)C1(CO)NC(c2ccc(Cl)cc2)C2C(=O)N(C)C(=O)C21` (centres undefined): 66%.
In the case of `CCCCCCn1c(CNC(=O)c2ccccc2)nc2ccccc21`, the survival is 66%.
For the compound `CCOc1ccc2nc(N3CCCC(C(=O)NCc4ccc(C)cc4)C3)sc2c1` (centres undefined), the survival is 71%.
The figure for `COc1ccc(C)cc1NC(=O)CN1C(=O)CCc2cc(S(=O)(=O)N3CCOCC3)ccc21` is 94%; for `CC(C)(C)OC(=O)N1CCC(c2c(C(=O)N3CCN(c4ccccc4F)CC3)cnn2C(C)(C)C)CC1` it is 68%; for `COc1ccc(OC)c(-c2cc(C(=O)Nc3c(C)nn(Cc4ccc(C)cc4)c3C)no2)c1` it is 34% (active).
With `COc1cc(NC(=O)CCCN2C(=O)CCn3nc(-c4cn(C)c5ccccc45)cc32)cc(OC)c1`, the survival is 126%.
Regarding `CCOC(=O)C1CCN(c2nc3c(S(=O)(=O)c4ccc(Br)cc4)nnn3c3ccsc23)CC1`, the survival is 76%.
Regarding `CCOC(=O)COc1ccc(C2C(C(=O)OC)=C(C)NC3=C2C(=O)c2ccccc23)cc1Cl` (centres undefined), the survival is 119%.
Next, `O=C(CSc1nc2c([nH]c3ccccc32)c(=O)n1-c1ccccc1)N1CCCCC1`: 73%; `CCN1C(C(=O)c2ccccc2)=C(OC(=O)COc2ccccc2)c2ccccc2S1(=O)=O`: 41% (active).
The figure for `COc1ccc(CNC2CCCC2)cc1` is 79%.
Consider `NC(Cc1c[nH]c2ccccc12)C(=O)NCc1ccccc1` (centres undefined), for which the survival was 92%.
Consider `COc1cccc(-c2noc(-c3cc4ccccc4oc3=O)n2)c1OC`, for which the survival is 102%.
Next, `Cc1nc2cc(C(=O)NCCC3=CCCCC3)ccc2n1-c1ccc(Br)cc1`: 60%; `CCOC(=O)c1sc2cccc(F)c2c1S(=O)(=O)Nc1ccccc1F`: 99%; `COc1cccc(C2c3c(-c4ccccc4O)n[nH]c3C(=O)N2Cc2cccnc2)c1` (centres undefined): 84%.
The figure for `Cc1cc(N2CCN(c3cc(Cl)ccc3C)CC2)n2nc(-c3ccccc3)nc2n1` is 77%.
Turning to `COC(=O)c1c(NC(=O)COc2cc(C)c(Cl)c(C)c2)sc2c1CCCC2`, the survival is 147%.
The figure for `O=C(Nc1ccccc1C(=O)OCc1cc(=O)n2ccsc2n1)c1ccc(Cl)cc1` is 76%; for `COc1ccc(CCNC(=O)c2ccc3nc(CCc4ccccc4)oc3c2)cc1OC` it is 37% (active); for `CCc1cccc(NC(=O)CSc2ncc3c(n2)-c2ccccc2N(Cc2ccccc2C)S3(=O)=O)c1` it is 8% (active).
As to `CC(C)c1nc2ccccn2c1NC1CCCCC1`, the survival was 102%.
`COc1ccc(C)cc1NC(=O)N1CC(C)Sc2ccccc21` (centres undefined): the survival was 55%.
Consider `CCOCCCn1c(SCC(=O)NCCCOC)nc2c(sc3ccccc32)c1=O`, for which the survival is 126%.
Consider `COc1cccc(C2Nc3ccccc3-c3nnc(SCc4ccccc4)nc3O2)c1OC` (centres undefined), for which the survival is 140%.
Take `CCCN(C(=O)c1cc2c(=O)oc3ccccc3c2s1)c1ccccc1C`: the survival was 54%.
Turning to `Cc1ccc(NC(=O)c2cc(S(=O)(=O)NCCc3ccc(Cl)cc3)ccc2F)cc1`, the survival is 80%.
Next, `Cc1ccc(-n2nc(CO)c(C(=O)NCc3cccnc3)n2)cc1`: 90%.
The figure for `Cc1ccc(CNCc2c(C(=O)O)n(Cc3ccccc3C)c3cc(C)ccc23)cc1` is 67%.
Next, `O=C(CSc1nnc(NC(=O)NC2CCCCC2)s1)Nc1ccccc1F`: 79%; `Cc1cc(-c2ccccc2)n2nc(-c3ccccc3)cc2n1`: -3% (active).
For the compound `COCCn1c(C)cc(O)c(C(c2ccc(OC)cc2)N2CCCCC2)c1=O` (centres undefined), the survival is 83%.
Next, `O=C(NCc1ccc(F)cc1)c1c2c(nc3ccccc13)C(=O)N(C1CCCCC1)C2`: 102%; `Cc1cccc(NC(=O)CSc2nc(C)cc(C)c2C(=O)Nc2ccc(Cl)cc2)c1`: 44%; `Cc1cccc(-c2noc(CNC(=O)c3ccco3)n2)c1`: 83%.
The figure for `N#Cc1c[nH]n2c(=O)cc(Cc3ccccc3)nc12` is 68%; for `CCSc1ncc(Cl)c(C(=O)Nc2c(C(=O)Nc3ccc(Cl)cc3)oc3ccccc23)n1` it is 105%.
Turning to `CCOc1ccc(-c2c(C)nn3c(C)c(C(=O)Nc4cc(C)cc(C)c4)cnc23)cc1OCC`, the survival was 118%.
The figure for `Cc1ccc(OCc2ccc(-c3nc(C#N)c(NCc4ccccc4Cl)o3)o2)cc1` is 100%; for `CCOC(=O)c1ccccc1NC(=O)Cn1nnc2sc3c(c2c1=O)CCCC3` it is 63%; for `COCCn1c(SCC(=O)c2ccc(OC)cc2)nc2cc(C(=O)NC3CCCC3)ccc2c1=O` it is 94%.
Next, `CC(C)c1ccc(NC(=O)C2CCCN2S(=O)(=O)c2ccc3nc(-c4ccccc4)[nH]c3c2)cc1` (centres undefined): 44%; `Cc1cc2oc(C(=O)N(Cc3ccc(N(C)C)cc3)Cc3ccco3)c(C)c2cc1Cl`: 84%.
On to `CCOC(=O)C1CCN(c2cc3c(cc2NC(=O)c2ccc(Cl)cc2)n(C)c(=O)n3C)CC1`, for which the survival is 93%.
Next, `Cc1nn2c(-c3ccco3)ccnc2c1-c1ccc(Br)cc1`: 81%; `Cc1ccccc1Cn1c(SCc2ccc(C(=O)NCCc3ccccc3)cc2)nc2ccncc21`: 82%; `CCOc1ccc(N(CC)C(=O)c2cc3c(=O)oc4ccccc4c3s2)cc1`: 38% (active).
Turning to `CC1CCC(=O)C(C2(O)C(=O)Nc3ccccc32)C1` (centres undefined), the survival was 93%.
Next, `O=C(NC1CCCCC1)c1ccc(CSc2nc3cccnc3n2Cc2ccccc2)cc1`: 102%.
Next, `COc1ccc(NC(=O)c2cc(C3CC3)nc3c2c(C)nn3-c2ccc(C)cc2)cc1OC`: 144%.
